Measurements: PubChem BioAssay
For some assays here: Potency and affinity values are given separately. The list shows a part of the results. Active and inactive are the calls of the source.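 How the source made its calls, unless noted: active means fluorescence ratio falls more than 5 SD below the full-stimulation control mean, in both duplicate runs; inactive means the rest.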

How the values were obtained:
[1] = molecular target: Short transient receptor potential channel 4 (Mus musculus) (UniProt Q9QUQ5); test: DAMGO-gated TRPC4 membrane potential modulation – cell-based, second specificity screen, HEK293 TRPC4/mu-opioid, selectivity assay for TRPC6 inhibitor project, confirmation (AID 2776;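 active means compounds whose fluorescence signal differed from control wells by over 3 SD, either direction, in both duplicate plates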); details: HEK293 TRPC4/MOR, membrane potential dye fluorescence, at 10 µM, channel activated by saturating DAMGO dose; active compounds read high
[2] = test system: transient receptor potential cation channel C4 (TRPC4), mouse; test: membrane potential change in TRPC4 cells – cell-based, HEK293 TRPC4/mu-opioid, membrane potential dye, selectivity assay for TRPC6 inhibitor project, confirmation (AID 2777;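 active means rise or fall in signal beyond 3 SD of buffer-only wells in both replicate plates, either sign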;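 further: integrated kinetic ratio of fluorescence range over baseline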); details: membrane potential fluorescence, at 10 µM
[3] = parental HEK293 depolarization signal interference – cell-based, second counter screen, counter-screen for TRPC6 inhibitor project, confirmation (AID 2779;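 active means membrane potential signal moving either way by over 3 SD of the maximum-effect control, in both duplicate plates, meaning non-specific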); details: parental HEK293 membrane potential dye fluorescence; at 10 µM; maximal acetylcholine challenge after compound addition
[4] = nonspecific voltage dye signal in HEK293 – cell-based, parental HEK293, counter-screen for TRPC6 inhibitor project, confirmation (AID 2780;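 active means membrane potential signal shifting up or down by more than 3 SD of buffer-only wells, on both duplicate plates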;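 on membrane potential signal change: plate controls were buffer EC0 wells for no effect and acetylcholine ECmax wells for full effect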); details: parental HEK293 membrane potential dye fluorescence; at 10 µM
[5] = molecular target: Short transient receptor potential channel 6 (Mus musculus) (UniProt Q61143); test: blockers of TRPC6 cation channel activity – HEK293 cells, membrane potential dye, duplicate, confirmation (AID 488960); details: ACh-evoked depolarization, at 10 µM; active compounds read high;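 on inhibition: integrated fluorescence ratio of peak minus minimum over baseline after agonist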
[6] = molecular target: Short transient receptor potential channel 6 (Mus musculus) (UniProt Q61143); test: mouse TRPC6 channel activators, confirmation, HEK293 cells, membrane potential dye, duplicate (AID 488961;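 active means ratio signal rise beyond 5 SD above unstimulated control wells' mean, seen in both duplicate runs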); details: HEK293-TRPC6 membrane potential dye fluorescence, FDSS, at 10 µM; active compounds read high
[7] = test system: TRPC4 beta (transient receptor potential cation channel C4), mouse; test: TRPC4 cation channel opening, retest – cell-based, Fluo4 calcium, HEK293 TRPC4beta/mu-opioid, duplicates, 10 µM, confirmation (AID 2426;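 active means fluorescence ratio normalized to control raised more than 50% in primary screen plus both repeat runs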;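 further: percent rise of integrated ratio over buffer wells lacking compound which define 0%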); details: Fluo4 calcium fluorescence, at 10 µM; active compounds read high
[8] = test system: transient receptor potential cation channel C4 beta (TRPC4), mouse; test: TRPC4 cation channel opening, second retest – cell-based, second round, Fluo4, HEK293 TRPC4beta/mu-opioid, 1 µM, confirmation (AID 2461;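 active means primary screen active and over 50% activation in each of two duplicate runs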); details: Fluo4 calcium fluorescence, at 1 µM; active compounds read high
[9] = test system: TRPC4 (transient receptor potential cation channel C4 beta), mouse; test: potentiation of DAMGO EC20 TRPC4 response – cell-based, second round, Fluo-4, HEK293 TRPC4beta/mu-opioid, 1 µM, confirmation (AID 2554;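 active means primary screen hit whose fluorescence ratio, in both repeats, exceeds the weak agonist control mean by 3 SD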); details: DAMGO EC20, Fluo-4 calcium flux, at 1 µM; active compounds read high
[10] = test system: TRPC4 beta (transient receptor potential cation channel C4), mouse; test: potentiation of DAMGO EC20 TRPC4 response – cell-based, Fluo-4, HEK293 TRPC4beta/mu-opioid, confirmation (AID 2555;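 active means primary screen hit whose calcium fluorescence ratio, in both repeats, exceeds the weak agonist control mean by 3 SD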); details: DAMGO EC20, Fluo-4 calcium flux, at 10 µM; active compounds read high
[11] = molecular target: Short transient receptor potential channel 4 (Mus musculus) (UniProt Q9QUQ5); test: blockers of DAMGO-evoked TRPC4 calcium flux – cell-based, Fluo4, HEK293 TRPC4beta/mu-opioid, confirmation (AID 2636;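 active means calcium signal cut by more than 3 SD below the full-agonist control yet still positive, in both repeats and the earlier primary screen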); details: at 10 µM; active compounds read high
[12] = molecular target: Short transient receptor potential channel 4 (Mus musculus) (UniProt Q9QUQ5); test: blockers of DAMGO-evoked TRPC4 calcium flux – cell-based, second round, Fluo4, HEK293 TRPC4beta/mu-opioid, 1 µM, confirmation (AID 2637;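 active means calcium signal ratio cut to more than 3 SD under the fully stimulated control mean yet still positive, in both repeats and the primary screen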); details: at 1 µM; active compounds read high
[13] = molecular target: Short transient receptor potential channel 4 (Mus musculus) (UniProt Q9QUQ5); test: block of DAMGO-driven TRPC4 calcium entry – cell-based, HEK293 TRPC4/mu-opioid, Fluo-4 calcium, dose response (AID 434942;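 active means primary screen inhibitor hit that blocks the TRPC4 channel at some tested dose, yielding a dose curve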)
[14] = molecular target: Short transient receptor potential channel 6 (Mus musculus) (UniProt Q61143); test: TRPC6 blockade by TRPC4 inhibitor hits – cell-based, HEK293, membrane potential dye, duplicate, selectivity assay for TRPC4 inhibitor project, confirmation (AID 434948;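 active means active in primary screen and both duplicates, each dropping signal beyond three positive-control SD with fluorescence still positive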); details: HEK293 TRPC6, membrane potential dye fluorescence, at 10 µM, stimulated with maximal-effect acetylcholine; active compounds read high
[15] = molecular target: Short transient receptor potential channel 6 (Mus musculus) (UniProt Q61143); test: TRPC6 opening by TRPC4 activator hits – cell-based, HEK293, membrane potential dye, duplicate, selectivity assay for TRPC4 activator project, confirmation (AID 434950;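 active means membrane potential signal rise above negative control mean plus 3 SD in both duplicates, also active in the earlier TRPC4 screen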;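 on activation: 0% = buffer only wells and 100% = acetylcholine maximal-effect wells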); details: HEK293 TRPC6, membrane potential fluorescence, at 10 µM; activation: active compounds read high; outcome: activation
[16] = molecular target: Short transient receptor potential channel 6 (Mus musculus) (UniProt Q61143); test: positive modulators of mouse TRPC6 channel – HEK293 cells, membrane potential dye, duplicate, selectivity assay for TRPC4 potentiator project, confirmation (AID 434952;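 active means compound raising the membrane signal above positive-control mean plus 3 SD in both repeats, and a primary screen hit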); details: HEK293 TRPC6, membrane potential dye fluorescence, at 10 µM, maximal acetylcholine added after compound; active compounds read high
[17] = molecular target: Short transient receptor potential channel 4 (Mus musculus) (UniProt Q9QUQ5); test: calcium flux activators in TRPC4/5HT1a cells, counter-screen for TRPC4 activator project, cell-based, second counter screen, HEK293 TRPC4/5HT1a, Fluo-4 (AID 434977;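 active means calcium signal rise above buffer-control mean plus 5 SD in both duplicates, and also a hit in the primary screen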;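 further: plate controls were assay buffer for no effect and maximal serotonin response for full effect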); details: Fluo-4 calcium flux, at 10 µM; active compounds read high
[18] = serotonin-gated TRPC4 signal block – cell-based, second counter screen, HEK293 TRPC4/5HT1a, Fluo-4, counter-screen for TRPC4 inhibitor project, confirmation (AID 434978;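 active means primary screen active whose calcium signal fell more than 3 SD beyond the full-serotonin control mean in both duplicate plates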;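 further: serotonin given first at submaximal then at maximal dose after compound preincubation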); details: Fluo-4 calcium flux, at 10 µM, serotonin added to trigger calcium flux; active compounds read high
[19] = test system: TRPC4 (mouse), co-expressed with 5HT1a in HEK293; test: enhancement of serotonin-evoked TRPC4 response – cell-based, second counter screen, HEK293 TRPC4/5HT1a, Fluo-4, counter-screen for TRPC4 potentiator project, confirmation (AID 434979;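 active means signal rise over 3 SD above mean of control wells given weak agonist, in both repeats and first screen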); details: Fluo-4 calcium flux, at 10 µM, serotonin added at its EC20 dose; active compounds read high
[20] = nonspecific calcium rise without TRPC4 – cell-based, HEK293 mu-opioid receptor line, counter-screen for TRPC4 activator project, confirmation (AID 449723;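 active means hit in primary screen, with calcium signal over 5 SD above buffer well mean in both duplicates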;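 further: counter screen cells carry the mu-opioid receptor alone and lack TRPC4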); details: HEK293 mu-opioid cells, Fluo-4 calcium fluorescence, at 10 µM; active compounds read high
[21] = nonspecific potentiation of DAMGO calcium response – cell-based, HEK293 mu-opioid receptor line, counter-screen for TRPC4 allosteric potentiator project, confirmation (AID 449724;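 active means calcium signal rise more than 3 SD above the low-dose agonist control mean, in both duplicate plates and the primary screen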); details: HEK293 mu-opioid receptor cells, Fluo-4 calcium flux, at 10 µM, compound added before EC20 DAMGO stimulus; active compounds read high
[22] = molecular target: Potassium voltage-gated channel subfamily KQT member 1 (Homo sapiens) (UniProt P51787); test: blockers of human KCNQ1 channel – cell-based, Tl flux, duplicate, confirmation (AID 588353;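 active means primary screen active, with duplicate mean exceeding buffer control mean plus 3 SD of buffer wells, cut at about 28% in these data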;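 further: 0% = buffer control ratio and 100% = XE991 inhibitor control ratio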); details: KCNQ1 cell line, FluxOR thallium flux fluorescence, at 10 µM, active compounds read high
[23] = nonspecific activity in CHO-K1 cells without KCNQ1 – parental CHO cells, Tl flux, counter-screen for KCNQ1 inhibitor project (AID 588366;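 active means mean of duplicate thallium-flux fluorescence ratios in parental host cells more than 5 SD below the buffer control mean, cut at about 0.38 in these data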;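 further: ratio is peak minus minimum fluorescence divided by baseline fluorescence; actives read low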); details: parental CHO-K1, FluxOR thallium flux fluorescence ratio; at 10 µM; active compounds read low; zero means no signal rise above baseline
[24] = molecular target: Potassium voltage-gated channel subfamily KQT member 2 (Rattus norvegicus) (UniProt O88943); test: block of rat KCNQ2 potassium channel – cell-based, selectivity assay for KCNQ1 inhibitor project (AID 651746;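 active means mean percent inhibition of the KCNQ2 thallium signal more than 5 SD above the buffer-only control wells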;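 further: KCNQ2 expressed in CHO cells; 0% = buffer control wells and 100% = XE-991 inhibitor control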); details: KCNQ2 cells, FluxOR thallium flux fluorescence, at 10 µM; active compounds read high
[25] = molecular target: Potassium voltage-gated channel subfamily E member 1 (Homo sapiens) + Potassium voltage-gated channel subfamily KQT member 1 (Homo sapiens) (UniProt P15382+P51787); test: block of human IKs channel complex – CHO-K1 cells, thallium flux, FluxOR, selectivity assay for KCNQ1 inhibitor project (AID 652147;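 active means mean percent inhibition of duplicate wells above the buffer-only control mean plus 3 SD of those controls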); details: KCNQ1/KCNE1 cells, FluxOR thallium flux fluorescence, at 10 µM; active compounds read high
[26] = nonspecific voltage dye response without TRPC6 – cell-based, parental HEK293, counter-screen for TRPC6 modulator project, confirmation (AID 488924;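 active means membrane potential signal moves up or down beyond 5 SD from buffer-only wells, on both duplicate plates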); details: parental HEK293, membrane potential dye fluorescence; at 10 µM
[27] = membrane potential response modulators in host HEK293 cells – cell-based, second counter-screen, parental HEK293, membrane potential dye, counter-screen for TRPC6 modulator project, confirmation (AID 488926;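 active means membrane potential signal drops by more than 5 SD from the mean control signal, in both duplicate plates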); details: parental HEK293, membrane potential dye fluorescence, at 10 µM, after compound, maximal acetylcholine stimulation; active compounds read high
[28] = test system: Transient receptor potential cation channel subfamily C member 4 (mouse); test: off-target membrane potential effects via mouse TRPC4 – cell-based, HEK293 TRPC4/mu-opioid, membrane potential dye, selectivity assay for TRPC6 modulator project, confirmation (AID 488927;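 active means membrane potential signal moved up or down beyond 5 SD of buffer control wells, in both duplicate plates, actives on both sides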); details: membrane potential fluorescence, at 10 µM
[29] = test system: TRPC4 (transient receptor potential cation channel C4), mouse; test: DAMGO-evoked mouse TRPC4 response blockade – cell-based, second screen, HEK293 TRPC4/mu-opioid, membrane potential dye, selectivity assay for TRPC6 modulator project, confirmation (AID 488928;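 active means drop in membrane potential signal beyond 5 SD of the control wells in both duplicate plates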;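 further: TRPC4 counter screen for TRPC6 hits run under conditions tuned for TRPC6 not TRPC4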); details: membrane potential dye fluorescence, at 10 µM, stimulated with maximal-effect DAMGO; active compounds read high

Sequence of Short transient receptor potential channel 6 (Mus musculus) (Q61143 whole entry, looked up): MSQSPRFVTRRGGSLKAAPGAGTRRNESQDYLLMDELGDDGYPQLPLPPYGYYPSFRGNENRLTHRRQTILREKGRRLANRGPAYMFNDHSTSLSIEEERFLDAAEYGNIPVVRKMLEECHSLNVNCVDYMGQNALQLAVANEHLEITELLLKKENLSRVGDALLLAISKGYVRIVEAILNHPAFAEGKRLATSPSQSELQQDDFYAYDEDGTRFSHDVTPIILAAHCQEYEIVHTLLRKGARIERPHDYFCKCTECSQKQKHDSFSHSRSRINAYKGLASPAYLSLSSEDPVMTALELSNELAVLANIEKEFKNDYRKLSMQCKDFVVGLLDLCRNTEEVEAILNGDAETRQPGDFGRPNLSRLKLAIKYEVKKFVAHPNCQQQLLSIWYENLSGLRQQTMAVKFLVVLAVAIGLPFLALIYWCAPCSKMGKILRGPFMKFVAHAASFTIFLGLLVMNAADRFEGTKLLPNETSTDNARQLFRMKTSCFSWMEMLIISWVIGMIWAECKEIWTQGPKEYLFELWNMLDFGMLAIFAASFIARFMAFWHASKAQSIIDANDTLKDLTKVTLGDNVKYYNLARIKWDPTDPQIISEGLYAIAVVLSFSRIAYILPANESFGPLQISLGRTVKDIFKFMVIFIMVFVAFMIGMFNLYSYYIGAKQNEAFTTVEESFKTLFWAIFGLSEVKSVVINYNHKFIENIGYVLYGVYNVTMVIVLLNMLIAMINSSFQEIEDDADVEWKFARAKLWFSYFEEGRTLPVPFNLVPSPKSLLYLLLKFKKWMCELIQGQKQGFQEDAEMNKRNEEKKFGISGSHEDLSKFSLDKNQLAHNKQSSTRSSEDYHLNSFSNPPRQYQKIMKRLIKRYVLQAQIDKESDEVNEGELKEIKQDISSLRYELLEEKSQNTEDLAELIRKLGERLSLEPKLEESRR
Sequence of Short transient receptor potential channel 4 (Mus musculus) (Q9QUQ5 whole entry, looked up): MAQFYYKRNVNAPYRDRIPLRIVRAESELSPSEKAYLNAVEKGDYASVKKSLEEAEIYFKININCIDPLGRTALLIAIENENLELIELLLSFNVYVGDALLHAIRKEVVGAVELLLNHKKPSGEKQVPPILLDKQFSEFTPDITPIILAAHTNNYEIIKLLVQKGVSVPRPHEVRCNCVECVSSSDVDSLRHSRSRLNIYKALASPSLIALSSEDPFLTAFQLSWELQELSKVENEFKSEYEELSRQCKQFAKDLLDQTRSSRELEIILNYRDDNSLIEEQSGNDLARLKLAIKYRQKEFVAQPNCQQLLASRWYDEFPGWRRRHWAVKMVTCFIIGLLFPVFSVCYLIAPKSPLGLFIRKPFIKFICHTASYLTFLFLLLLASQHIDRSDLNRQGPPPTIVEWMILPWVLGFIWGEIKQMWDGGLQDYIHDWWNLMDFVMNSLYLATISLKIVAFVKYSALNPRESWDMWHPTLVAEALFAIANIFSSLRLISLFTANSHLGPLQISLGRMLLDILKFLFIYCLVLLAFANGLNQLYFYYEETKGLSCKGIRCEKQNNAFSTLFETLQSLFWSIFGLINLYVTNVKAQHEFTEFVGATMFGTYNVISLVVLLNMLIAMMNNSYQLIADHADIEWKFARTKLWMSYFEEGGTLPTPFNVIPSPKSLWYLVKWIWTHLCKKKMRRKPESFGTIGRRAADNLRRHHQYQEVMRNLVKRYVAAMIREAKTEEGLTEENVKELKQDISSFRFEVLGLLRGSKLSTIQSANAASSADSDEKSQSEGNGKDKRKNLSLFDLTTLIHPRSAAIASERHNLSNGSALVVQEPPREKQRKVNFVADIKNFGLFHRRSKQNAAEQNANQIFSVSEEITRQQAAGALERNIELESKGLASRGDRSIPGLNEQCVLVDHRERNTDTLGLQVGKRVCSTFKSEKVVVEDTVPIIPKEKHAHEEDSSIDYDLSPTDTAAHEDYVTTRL
Sequence of Potassium voltage-gated channel subfamily E member 1 (Homo sapiens) + Potassium voltage-gated channel subfamily KQT member 1 (Homo sapiens) (P51787 whole entry, looked up): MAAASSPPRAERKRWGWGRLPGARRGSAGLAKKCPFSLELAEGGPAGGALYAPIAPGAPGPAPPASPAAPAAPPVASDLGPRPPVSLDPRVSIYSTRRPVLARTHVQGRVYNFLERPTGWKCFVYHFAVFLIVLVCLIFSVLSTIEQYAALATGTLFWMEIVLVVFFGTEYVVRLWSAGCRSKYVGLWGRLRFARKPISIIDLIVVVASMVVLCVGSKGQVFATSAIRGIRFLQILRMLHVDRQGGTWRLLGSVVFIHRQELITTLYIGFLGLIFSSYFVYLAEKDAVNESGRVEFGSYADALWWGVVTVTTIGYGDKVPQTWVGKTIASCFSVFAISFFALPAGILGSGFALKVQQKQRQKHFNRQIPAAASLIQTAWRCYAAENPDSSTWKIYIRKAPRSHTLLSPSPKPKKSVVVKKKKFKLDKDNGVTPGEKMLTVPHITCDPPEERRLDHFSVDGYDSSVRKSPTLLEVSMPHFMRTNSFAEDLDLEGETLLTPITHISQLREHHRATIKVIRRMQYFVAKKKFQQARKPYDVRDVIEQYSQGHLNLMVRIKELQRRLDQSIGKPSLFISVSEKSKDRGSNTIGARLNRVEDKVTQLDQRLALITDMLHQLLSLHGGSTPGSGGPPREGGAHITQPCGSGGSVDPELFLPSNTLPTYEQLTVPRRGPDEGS
Sequence of Potassium voltage-gated channel subfamily KQT member 1 (Homo sapiens) (P51787 whole entry, looked up): as above
Sequence of Potassium voltage-gated channel subfamily KQT member 2 (Rattus norvegicus) (O88943 whole entry, looked up): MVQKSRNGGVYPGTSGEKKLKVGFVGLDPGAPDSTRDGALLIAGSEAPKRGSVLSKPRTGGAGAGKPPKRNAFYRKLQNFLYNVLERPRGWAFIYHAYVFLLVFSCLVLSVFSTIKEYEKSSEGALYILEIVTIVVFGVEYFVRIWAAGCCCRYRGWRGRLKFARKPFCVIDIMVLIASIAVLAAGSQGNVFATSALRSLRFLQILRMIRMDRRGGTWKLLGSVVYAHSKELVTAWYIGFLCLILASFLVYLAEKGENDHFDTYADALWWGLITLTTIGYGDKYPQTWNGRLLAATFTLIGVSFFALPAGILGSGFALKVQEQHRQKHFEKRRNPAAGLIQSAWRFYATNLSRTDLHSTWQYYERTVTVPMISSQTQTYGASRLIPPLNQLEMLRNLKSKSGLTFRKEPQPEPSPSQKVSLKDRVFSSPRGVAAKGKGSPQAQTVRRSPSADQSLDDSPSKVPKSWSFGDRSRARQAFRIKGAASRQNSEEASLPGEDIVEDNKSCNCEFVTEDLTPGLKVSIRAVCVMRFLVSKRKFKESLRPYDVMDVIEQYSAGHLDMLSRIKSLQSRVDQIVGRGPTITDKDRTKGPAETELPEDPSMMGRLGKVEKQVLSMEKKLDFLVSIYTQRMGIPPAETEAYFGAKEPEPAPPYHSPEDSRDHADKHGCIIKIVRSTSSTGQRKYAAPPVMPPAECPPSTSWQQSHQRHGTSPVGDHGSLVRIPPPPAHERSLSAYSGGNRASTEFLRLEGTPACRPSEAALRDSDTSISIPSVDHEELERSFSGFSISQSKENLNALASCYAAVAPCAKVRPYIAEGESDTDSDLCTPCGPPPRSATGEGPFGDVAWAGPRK

O=C1c2ccccc2C(=O)c2c1cccc2N1CCN(Cc2ccccc2)CC1
active: activity change, negative = inhibition [2] -17% | membrane potential signal change [4] -264% | inhibition [5] 59.7%
inactive: outcome [1] | outcome [3] | outcome [6]

CCOC(=O)c1c(NC(=O)COC(=O)Cc2c[nH]c3ccccc23)sc(C(=O)N(C)C)c1C
inactive: outcome [8] | outcome [11] | outcome [12] | outcome [13] | outcome [14] | outcome [16] | outcome [18] | outcome [20] | outcome [21]
active: activation [7] 194% | potentiation [9] 15% | potentiation [10] 55% | activation [15] 46% | activation [17] 107% | potentiation [19] 60%

COc1ccccc1C1SCCN1C(=O)c1ccc([N+](=O)[O-])cc1 (stereo not given)
inactive: outcome [1] | outcome [2] | outcome [3] | outcome [4] | outcome [5] | outcome [6]

Cn1c(=NC(=O)c2cnccn2)sc2ccccc21
active: activity change, negative = inhibition [2] -25.3% | signal change vs control [3] 24.5% | membrane potential signal change [4] -416%
inactive: outcome [1] | outcome [5] | outcome [6]

CN(C)c1ccc(C2N(C)C(=O)c3ccccc3N2C)cc1 (stereo not given)
active: signal change vs control [3] 262%
inactive: outcome [1] | outcome [2] | outcome [4] | outcome [5] | outcome [6]

OCCC1CN(Cc2ccc3nsnc3c2)CCN1C1CCCC1 (stereo not given)
inactive: outcome [1] | outcome [2] | outcome [3] | outcome [4] | outcome [5] | outcome [6]

CCCCc1cc(O)c(CCCC)c(O)c1
inactive: outcome [8] | outcome [9] | outcome [11] | outcome [12] | outcome [13] | outcome [14] | outcome [15] | outcome [16] | outcome [18] | outcome [19] | outcome [21]
active: activation [7] 63% | potentiation [10] 14% | activation [17] 44.6% | activation [20] 34.5%

CC(C)CCNc1nc(N2CCCC2)c2c(c1C#N)CCN(C)C2
inactive: outcome [3] | outcome [6]
active: inhibition [1] 54% | activity change, negative = inhibition [2] -16.9% | membrane potential signal change [4] -209% | inhibition [5] 71.5%

CCCCNc1nc2ccccc2[nH]1
inactive: outcome [14] | outcome [15] | outcome [16]

CCCc1cc(=S)n2c([nH]c3ccccc32)c1C#N
active: activity change, negative = inhibition [2] 33.6% | membrane potential signal change [4] 22.1% | inhibition [5] 51.5% | inhibition [22] 80.5% | inhibition [24] 91.3%
inactive: outcome [1] | outcome [3] | fluorescence ratio (Tl flux) [23] 0.394 | outcome [25]

CCOC(=O)N1CCN(C(=O)c2ccc3c(c2)N(Cc2ccc(C)cc2)CCS3)CC1
active: activity change, negative = inhibition [2] 0.69% | signal change vs control [3] 307%
inactive: outcome [1] | outcome [4] | outcome [5] | outcome [6]

O=C(NNS(=O)(=O)c1ccc(Cl)cc1)C1CCN(Cc2ccccc2)CC1
inactive: outcome [1] | outcome [2] | outcome [6]
active: signal change vs control [3] -4% | membrane potential signal change [4] 0.15% | inhibition [5] 77.8%

CC(=O)Nc1ccc(NC(=O)CN2CCCC(C)C2)c(Cl)c1 (stereo not given)
inactive: outcome [26] | outcome [27] | outcome [28] | outcome [29]
active: inhibition [5] 66%

Cn1c(O)c(/C=N/NC(=O)c2cc3ccccc3cc2O)c2ccccc21
inactive: outcome [8] | outcome [9] | outcome [11] | outcome [12] | outcome [13] | outcome [14] | outcome [18]
active: activation [7] 81% | potentiation [10] 27% | activation [15] 524% | potentiation, percent of control [16] 238% | activation [17] 59.2% | potentiation [19] 17.8% | activation [20] 82.4% | activation [21] 879%
